Bioassay records as filed in PubChem.
This excerpt belongs to a sample that is enriched for hits.
PLAP activator: PLAP enzyme activators, biochemical, luminescence, HTS; Alkaline phosphatase, placental type (Homo sapiens), P05187; purified PLAP enzyme, luminescent substrate read-out; active compounds read high; activation fold at 20 µM; hit rate 1.2% among 96,000; AID 696, 2007; in the data active = activation fold above about 2
Target sequence (P05187 whole entry, looked up): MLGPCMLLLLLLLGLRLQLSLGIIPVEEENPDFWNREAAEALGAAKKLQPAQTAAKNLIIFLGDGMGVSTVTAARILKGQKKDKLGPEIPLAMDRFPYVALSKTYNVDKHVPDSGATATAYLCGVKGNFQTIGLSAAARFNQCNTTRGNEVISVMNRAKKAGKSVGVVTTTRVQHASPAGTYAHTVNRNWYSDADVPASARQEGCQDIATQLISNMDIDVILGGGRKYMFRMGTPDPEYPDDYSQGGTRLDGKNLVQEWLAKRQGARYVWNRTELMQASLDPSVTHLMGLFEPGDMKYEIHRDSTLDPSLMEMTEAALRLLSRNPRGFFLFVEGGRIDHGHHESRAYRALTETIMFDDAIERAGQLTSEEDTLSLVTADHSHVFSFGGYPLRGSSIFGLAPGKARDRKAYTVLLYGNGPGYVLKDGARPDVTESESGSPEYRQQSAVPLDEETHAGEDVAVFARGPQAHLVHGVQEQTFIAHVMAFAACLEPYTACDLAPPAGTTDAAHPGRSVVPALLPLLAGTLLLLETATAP
Ec RNAP inh: E. coli RNAP inhibitors, biochemical; inhibition, %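 (tested at 10 µM)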; DNA-directed RNA polymerase subunit beta (Escherichia coli (strain K12)), P0A8V2; hit rate 0.2% among 62,000; AID 559, 2006; E. coli RNA polymerase, fluorescence transcription assay; in the data active = inhibition above about 20%;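 also: 0% = enzyme without compound and 100% = no enzyme blank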
TNAP act mid DEA: human TNAP enzyme activators, primary screen, biochemical, luminescent, intermediate phosphate acceptor level | Alkaline phosphatase, tissue-nonspecific isozyme (Homo sapiens), P05186 | AID 813, 2007 | purified TNAP, CDP-star luminescence, 100 mM DEA, 30 min; active compounds read high; scale: 0 levamisole-inhibited, 1 vehicle-only enzyme | 64,000 tested, under 10 active | activation factor at 20 µM;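 active = activation factor of at least 2 at 20 µM, relative to controls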
* = called active by the depositor; . = no result shown.

SMILES	PLAP activator	Ec RNAP inh	TNAP act mid DEA
Nc1nc(-c2ccccc2)cs1	0.8	.	.
N/C(=N\c1nc2c(c(=O)[nH]1)CCCC2)Nc1ccccc1	1.9	3.2	1
O=S(=O)(NCc1ccco1)N1CCOCC1	0.9	11.2	0.9
Cc1[nH]n(-c2ccc([N+](=O)[O-])cc2)c(=O)c1C=NCCN1CCN(C(=O)c2ccccc2)CC1	2*	.	.
Cc1csc(=Nc2ccc(S(=O)(=O)N3CCOCC3)cc2)n1Cc1ccco1	1.6	0.0	0.9
O=C(OCn1nnc2ccccc2c1=O)C1CCCCC1	1.3	.	0.9
CCOC(=O)N1CCN(C(=O)C(NC(=O)c2ccc(CC)cc2)C(C)C)CC1 (configuration not stated)	1.3	7.1	0.9
CCc1cc(C(=O)Cc2ccc(F)cc2)c(O)cc1O	.	7.9	0.9
CCN(CC)c1cnn(C/C(=N\OC)c2ccc(Cl)cc2)c(=O)c1Br	1.3	.	.
Cc1nc(C)n(C(C)CC(=O)O)n1 (configuration not stated)	.	5.5	0.8
Cc1onc(-c2c(F)cccc2Cl)c1C(=O)NC1CCSC1=O (configuration not stated)	2.1*	.	.
CC(=O)c1ccc(-n2c(-c3cc(-c4ccco4)[nH]n3)n[nH]c2=S)cc1	2.6*	.	.
Cc1occc1C(=O)NNC(=S)Nc1ccccc1	1.9	.	.
COc1ccc(C)cc1NC(=O)C(=O)NNC(=O)c1ccco1	2.5*	.	.
Cc1noc(C)c1CSc1ncnc2ccccc12	1.5	-2.3	1
CC1CCCN(C/C(O)=C(\C#N)c2nc3ccccc3[nH]2)C1 (configuration not stated)	2*	-6.7	1.3
CSc1ncc(Cl)c(C(=O)Nc2nnc(SC/C=C/c3ccccc3)s2)n1	2.3*	.	.
Cc1ccc2cccc(NC(=O)C(F)(F)F)c2n1	1.2	1.0	0.9
CCOC(=O)C1CCN(C(C(=O)NC2CCCC2)c2ccc(C)cc2)CC1 (configuration not stated)	1.5	.	.
COc1ccc(OC)c(S(=O)(=O)N2CCC(C(=O)Nc3cc(C)ccc3C)CC2)c1	1.3	.	.
CCS(=O)(=O)N1Cc2ccccc2CC1C(=O)OCC(=O)Nc1ccc(C)cc1 (configuration not stated)	1	.	0.9
CCOc1ccc2cc(/C=C/C(=O)c3ccco3)c(Cl)nc2c1	1.2	.	.
COc1ccc(N2CCN(Cc3nc4ccsc4c(=O)[nH]3)CC2)cc1	1.1	.	.
O=c1c2ccccc2nc(SCc2nc(-c3ccccc3)no2)n1-c1ccc(F)cc1	1.1	3.3	0.9
COC(=O)c1ccc(C(=O)OC)c(NC(=O)COC(=O)CC2CC3CCC2C3)c1 (configuration not stated)	1.4	.	.
SMILES	PLAP activator	Ec RNAP inh	TNAP act mid DEA
Cn1c(N)c(C(=O)c2cc(-c3ccccn3)nc3ccccc23)c(=O)[nH]c1=O	2*	1.5	0.9
CCCc1ccc(Oc2cn[nH]c2-c2ccc(O)c(C)c2O)cc1	2.2*	6.0	1
Cc1cc(NC(=O)c2c(F)cccc2Cl)n(-c2nc3ccccc3[nH]2)n1	2.6*	.	.
Cc1cc(C)nc(Nc2nc3ccccc3[nH]2)n1	1.3	2.3	1.3
O=C(Nc1cccnc1)c1ccc(Cl)c(S(=O)(=O)N2CCCCCC2)c1	1.5	4.8	1
COC(=O)c1ccc(OCC(O)CN(CC(C)C)CC(C)C)cc1 (configuration not stated)	1.7	2.2	0.9
CCOC(=O)/C(=N\Nc1cc(C(F)(F)F)ccc1Cl)N(CC)CC	1.1	.	.
CCn1c(-c2cc(Br)ccc2O)n[nH]c1=S	.	8.4	0.7
